Among the data in PubChem BioAssay (NCI) are growth values, retold here.

Assay in all cases: NCI-60 one-dose screen, 48 h (100 = growth as untreated, 0 = no growth, -100 = all killed)
One assay deals with SK-MEL-2 melanoma. Particulars: 10 µM unless noted.
The next assay relates to EKVX NSCLC. The note with it: 10 µM unless noted.
Another assay deals with SN12C renal. The note with it: 10 µM unless noted.
A further assay deals with UO-31 renal. Particulars: 10 µM unless noted.
In another assay the test system is TK-10 renal. The note with it: 10 µM unless noted.
For a further assay, the system named is ACHN renal. The note with it: 10 µM unless noted.
Another assay has as its system CAKI-1 renal. Particulars: 10 µM unless noted.
The subject of another assay is A498 renal. The note with it: 10 µM unless noted.
A further assay deals with CCRF-CEM leukemia. The note with it: 10 µM unless noted.
For a further assay, the system named is MOLT-4 leukemia. Particulars: 10 µM unless noted.
In the next assay the test system is RPMI-8226 leukemia. Particulars: 10 µM unless noted.
A further assay has as its system OVCAR-8 ovarian. The note with it: 10 µM unless noted.
The subject of a further assay is OVCAR-5 ovarian. Particulars: 10 µM unless noted.
A further assay relates to OVCAR-4 ovarian. The note with it: 10 µM unless noted.
A further assay concerns SK-OV-3 ovarian. The note with it: 10 µM unless noted.
The test system of a further assay is OVCAR-3 ovarian. The note with it: 10 µM unless noted.
The test system of a further assay is HS 578T breast. The note with it: 10 µM.
The subject of another assay is NCI/ADR-RES ovarian. Particulars: 10 µM unless noted.
A further assay deals with SR leukemia. Particulars: 10 µM unless noted.
The next assay relates to IGROV1 ovarian. Particulars: 10 µM unless noted.

This is part of a sample that, as a whole, favours compounds with a hit. Of some 83,000 tested, about 20% had one in any assay.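 Growth was measured after 48 h exposure to one concentration of compound in 96-well plates. Values under 10 count as active.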 Unmarked numbers belong to inactive results. Calls of active or inactive are those of the source.

`C=CCN(CCOC(=O)c1ccc([N+](=O)[O-])cc1)CCOC(=O)c1ccc([N+](=O)[O-])cc1`: the growth was 110% in the assay with SK-MEL-2 melanoma; 96.1% in the assay with EKVX NSCLC; 143% in the assay on SN12C renal; 69.9% in the assay with UO-31 renal; 114% in the assay with TK-10 renal; 95% in the assay on ACHN renal. Further, the growth was 86.1% with CAKI-1 renal; 95.2% with A498 renal; 94.3% in the assay on CCRF-CEM leukemia; 96.2% in the assay with MOLT-4 leukemia; 94.3% in the assay with RPMI-8226 leukemia; 98.7% with OVCAR-8 ovarian. The growth with OVCAR-5 ovarian was 102%; in the assay with OVCAR-4 ovarian it was 99.5%; with SK-OV-3 ovarian, 99.2%; with OVCAR-3 ovarian, 104%; in the assay with HS 578T breast, 101%; with NCI/ADR-RES ovarian, 96.8%.

Consider `CC1CN(CCCOC(=O)Nc2ccc(Cl)cc2)CCN1C(C)(C)C` (stereo unspecified), for which the growth is 112% in the assay on SK-MEL-2 melanoma; 96.9% in the assay with EKVX NSCLC; 113% in the assay on SN12C renal; 82.9% in the assay with UO-31 renal; 99.8% with TK-10 renal; 133% with ACHN renal. In addition, the growth in the assay on CAKI-1 renal was 89.8%; with A498 renal, 95.2%; in the assay with CCRF-CEM leukemia, 90.3%; in the assay on MOLT-4 leukemia, 103%; with RPMI-8226 leukemia, 100%; in the assay with OVCAR-8 ovarian it was 104%. In addition, the growth with OVCAR-5 ovarian is 105%; in the assay on OVCAR-4 ovarian, 111%; in the assay with SK-OV-3 ovarian, 93.8%; in the assay on HS 578T breast it was 116%; in the assay with NCI/ADR-RES ovarian, 99.6%.

For `COc1cc(-c2n/c(=C\c3c(O)[nH]c4cc(Cl)ccc34)cc3c2=Nc2ccccc2-3)cc(OC)c1OC`, the growth in the assay on SK-MEL-2 melanoma is 72.9%; in the assay on EKVX NSCLC, 64.1%; in the assay with SN12C renal, 78.4%; with UO-31 renal, 74.9%; in the assay on TK-10 renal, 63%; in the assay with ACHN renal it was 59.6%. For the same compound, the growth in the assay on CAKI-1 renal was 69.1%; with A498 renal it was 94.5%; in the assay with MOLT-4 leukemia, 70.6%; in the assay with SR leukemia, 36.8%; in the assay with RPMI-8226 leukemia, 84.6%; with OVCAR-8 ovarian it was 59.3%. For the same compound, the growth with OVCAR-5 ovarian was 102%; with OVCAR-4 ovarian, -1.32% (active); with SK-OV-3 ovarian it was 59.4%; in the assay with IGROV1 ovarian, 25.2%; in the assay on OVCAR-3 ovarian, 58.1%; with HS 578T breast, 50%. Moreover, in the assay with NCI/ADR-RES ovarian, the growth was 84.1%.

On to `C#CC[C@@H]1C[C@]2(C)[C@H]3CC=C4[C@H]5CC(C)(C)CC[C@]5(C(=O)NCCCCN)CC[C@@]4(C)[C@]3(C)CC[C@H]2C(C)(C)[C@H]1OC(C)=O`, for which the growth is 98.9% with SK-MEL-2 melanoma; 81.1% in the assay on EKVX NSCLC; -51.2% (active) with SN12C renal; -44.3% (active) with UO-31 renal; -27.5% (active) in the assay with TK-10 renal; -91.6% (active) in the assay with ACHN renal. Further, the growth was -70% (active) with CAKI-1 renal; 104% with A498 renal; 17.9% in the assay with CCRF-CEM leukemia; 0.939% (active) with SR leukemia; -10.2% (active) in the assay on RPMI-8226 leukemia; 3.77% (active) in the assay with OVCAR-8 ovarian. In addition, the growth with OVCAR-5 ovarian is 21.7%; in the assay with OVCAR-4 ovarian, 50.1%; in the assay with SK-OV-3 ovarian it was 116%; with IGROV1 ovarian, 32.8%; with OVCAR-3 ovarian it was 49.3%; in the assay with HS 578T breast it was 94.3%. Also, the growth with NCI/ADR-RES ovarian is 81.7%.

`COc1cc(OC)cc(-c2n/c(=C\c3c(O)[nH]c4ccc(Cl)cc34)cc3c2=Nc2ccccc2-3)c1`: the growth in the assay on SK-MEL-2 melanoma was 100%; with EKVX NSCLC, 91.9%; in the assay with SN12C renal it was 93.5%; in the assay with UO-31 renal it was 66.4%; with TK-10 renal, 116%; in the assay with ACHN renal it was 81.3%. The growth with CAKI-1 renal is 82.1%; in the assay with A498 renal, 94.2%; in the assay with MOLT-4 leukemia, 30.5%; in the assay on SR leukemia it was 23.5%; in the assay with RPMI-8226 leukemia, 71.2%; in the assay with OVCAR-8 ovarian, 54.5%. For the same compound, the growth with OVCAR-5 ovarian was 114%; in the assay on OVCAR-4 ovarian, 16.1%; in the assay on SK-OV-3 ovarian, 114%; in the assay on IGROV1 ovarian, -21.3% (active); with OVCAR-3 ovarian it was 69.7%; with HS 578T breast, 90.4%. The growth in the assay on NCI/ADR-RES ovarian is 81.6%.

In the case of `COc1ccc(-c2cn(-c3cccc(C(=O)/C=C/c4ccc(O)c(OC)c4)c3)c(=O)[nH]2)cc1`, the growth is 30% in the assay on SK-MEL-2 melanoma; 40.8% with EKVX NSCLC; 14.2% in the assay with SN12C renal; 19% in the assay with UO-31 renal; 35.6% in the assay on TK-10 renal; -47.8% (active) in the assay on ACHN renal. For the same compound, the growth in the assay with CAKI-1 renal was 24.6%; with CCRF-CEM leukemia it was 9.57% (active); in the assay with MOLT-4 leukemia, 5.6% (active); in the assay with SR leukemia, 7.01% (active); with RPMI-8226 leukemia, -40.4% (active); in the assay with OVCAR-8 ovarian it was 11.7%. In addition, the growth is 33% with OVCAR-5 ovarian; 33.6% in the assay with OVCAR-4 ovarian; 53.6% with SK-OV-3 ovarian; -32.8% (active) with IGROV1 ovarian; 12.7% in the assay with NCI/ADR-RES ovarian.

As to `COc1ccc2c(c1)CCCC21C(=O)Nc2ccccc21` (stereo unspecified), the growth in the assay with SK-MEL-2 melanoma is 96%; with EKVX NSCLC, 104%; in the assay on SN12C renal, 101%; with UO-31 renal, 82.4%; in the assay with TK-10 renal, 95.4%; with ACHN renal, 105%. Also, the growth in the assay with CAKI-1 renal was 103%; with A498 renal, 99.7%; in the assay on CCRF-CEM leukemia, 97.9%; in the assay on SR leukemia it was 80.5%; in the assay with RPMI-8226 leukemia, 96.9%; in the assay with OVCAR-8 ovarian it was 95.5%. In addition, the growth is 106% with OVCAR-5 ovarian; 98.8% in the assay on OVCAR-4 ovarian; 100% in the assay on SK-OV-3 ovarian; 102% with IGROV1 ovarian; 69.6% in the assay with OVCAR-3 ovarian; 104% with NCI/ADR-RES ovarian.

Turning to `O=C(Nc1ccccc1Cl)Oc1ccc2ccccc2c1`, the growth was 97.3% in the assay on SK-MEL-2 melanoma; 98.9% in the assay on EKVX NSCLC; 99.3% with SN12C renal; 68.7% with UO-31 renal; 130% in the assay on TK-10 renal; 98.3% in the assay with ACHN renal. The growth in the assay with CAKI-1 renal is 97.8%; in the assay with CCRF-CEM leukemia, 114%; in the assay on MOLT-4 leukemia, 78.2%; with SR leukemia, 71.1%; with RPMI-8226 leukemia, 97.8%; in the assay on OVCAR-8 ovarian it was 84.1%. Further, the growth with OVCAR-5 ovarian was 89%; with OVCAR-4 ovarian it was 101%; in the assay with SK-OV-3 ovarian, 93.5%; in the assay on IGROV1 ovarian, 77.9%; in the assay with OVCAR-3 ovarian, 96.6%; with HS 578T breast, 115%. For the same compound, the growth with NCI/ADR-RES ovarian is 101%.
